The text below walks through data of PubChem BioAssay (NCI).

Test systems include HCT-15 colon; HT29 colon; SNB-75 CNS; SNB-19 CNS; U251 CNS; PC-3 prostate; SK-MEL-5 melanoma; UACC-62 melanoma; LOX IMVI melanoma; SK-MEL-28 melanoma.
Common to all, as to assay: NCI-60 one-dose screen, 48 h (100 = growth as untreated, 0 = no growth, -100 = all killed)
Settings in all cases: 10 µM unless noted

Each structure is given as a SMILES string. This is part of a sample that, as a whole, favours compounds with a hit. Of some 83,000 tested, about 20% had one in any assay.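 Single-concentration screen, 48 h exposure, 96-well plates. Endpoint: percent growth. Below 10 = active.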 A number with no mark means an inactive call. Active and inactive are the calls of the source.

For the compound `N#Cc1c(-c2cccc(Cl)c2)cc(-c2cccnc2)[nH]c1=O`, the growth with HCT-15 colon was 44.8%; in the experiment with HT29 colon it was 115%; in the experiment with SNB-75 CNS, 61.1%; with SNB-19 CNS, 67.9%; with U251 CNS, 71.8%; in the experiment on PC-3 prostate it was 87.3%. Further, the growth in the experiment with SK-MEL-5 melanoma was 67.1%; in the experiment with UACC-62 melanoma it was 36.6%; in the experiment with LOX IMVI melanoma, 81.2%; with SK-MEL-28 melanoma, 64.4%.
Take `ClC(Cl)c1nc(-c2ccccc2)n2nc(-c3ccccc3)cc2n1`: the growth was -16% (active) with HCT-15 colon; 1.24% (active) in the experiment on HT29 colon; -37.5% (active) in the experiment with SNB-75 CNS; 6.64% (active) in the experiment on SNB-19 CNS; -14.9% (active) in the experiment on U251 CNS; 17.2% in the experiment on PC-3 prostate. Also, the growth was 84.4% with SK-MEL-5 melanoma, 68.4% in the experiment on UACC-62 melanoma, 72.1% in the experiment on LOX IMVI melanoma and 25.5% in the experiment on SK-MEL-28 melanoma.
Take `Cc1ccc2cnc(N)c(C#Cc3cc(C(=O)Nc4ccc(CN5CCN(C)CC5)c(C(F)(F)F)c4)cnc3C)c2c1`: the growth in the experiment with HCT-15 colon was -40.5% (active); in the experiment on HT29 colon, -62.7% (active); with SNB-75 CNS, -17.1% (active); with SNB-19 CNS, 17.4%; in the experiment with U251 CNS, -80.7% (active); in the experiment with PC-3 prostate, -86.9% (active). Also, the growth in the experiment with SK-MEL-5 melanoma was 26.8%; with UACC-62 melanoma, 7.26% (active); in the experiment with LOX IMVI melanoma, -71% (active); with SK-MEL-28 melanoma, -84.9% (active).
In the case of `Cc1ccc(C2CC(c3cccc(Nc4ccncc4)c3)=Nc3c(N)nc(N)nc3N2)cc1` (stereo not given), the growth is 40.4% in the experiment on HCT-15 colon; 21.7% in the experiment with HT29 colon; 70% in the experiment with SNB-75 CNS; 70.5% in the experiment on SNB-19 CNS; 42.4% in the experiment with U251 CNS; 43.8% in the experiment on PC-3 prostate. Moreover, the growth in the experiment on SK-MEL-5 melanoma was 65.3%; with UACC-62 melanoma it was 78.4%; in the experiment with LOX IMVI melanoma, 25.7%; with SK-MEL-28 melanoma, 93.2%.
In the case of `Clc1cccc(C2Cc3cnccc3-c3[nH]c4ccncc4c32)c1` (stereo not given), the growth is 25.2% with HCT-15 colon; 40.9% in the experiment on HT29 colon; 73.6% with SNB-75 CNS; 53.9% with SNB-19 CNS; 36.9% in the experiment with U251 CNS; 21.1% with PC-3 prostate. Further, the growth was -60.2% (active) in the experiment on SK-MEL-5 melanoma, 36.5% in the experiment on UACC-62 melanoma, 39.7% in the experiment on LOX IMVI melanoma and 62.7% in the experiment with SK-MEL-28 melanoma.
In the case of `CCCCCCCCn1ccc2cc(NC(=O)CN=[N+]=[N-])ccc21`, the growth was 96.8% in the experiment on HCT-15 colon; 104% with HT29 colon; 99.6% in the experiment on SNB-75 CNS; 97.1% in the experiment on SNB-19 CNS; 88.7% in the experiment on U251 CNS; 91.2% in the experiment on PC-3 prostate. The growth with SK-MEL-5 melanoma is 98%; in the experiment with UACC-62 melanoma, 84.2%; in the experiment with LOX IMVI melanoma, 104%; in the experiment with SK-MEL-28 melanoma it was 109%.
For `CCN(CC)c1ccc(-c2cc(-c3cc(OC)c(OC)c(OC)c3)nc(N3CCC(O)CC3)c2C#N)cc1`, the growth was -36.7% (active) with HCT-15 colon; -32.7% (active) in the experiment with HT29 colon; -41.5% (active) in the experiment with SNB-75 CNS; 15.4% with SNB-19 CNS; -32.5% (active) in the experiment with U251 CNS; 13.1% in the experiment with PC-3 prostate. Moreover, the growth with SK-MEL-5 melanoma was -99.4% (active); in the experiment on UACC-62 melanoma, -49.9% (active); with LOX IMVI melanoma, -27.8% (active); in the experiment on SK-MEL-28 melanoma it was -46.6% (active).
On to `O=c1cc(C(F)(F)F)c2cc(-c3cc4ccccc4c(=O)o3)c(O)cc2o1`, for which the growth with HCT-15 colon was 90.3%; in the experiment with HT29 colon, 106%; in the experiment on SNB-75 CNS, 76.1%; with SNB-19 CNS it was 67.7%; in the experiment with U251 CNS it was 65.7%; in the experiment on PC-3 prostate, 68.5%. The growth with SK-MEL-5 melanoma was 24.9%; in the experiment with UACC-62 melanoma, 21.9%; with LOX IMVI melanoma, 72.8%; with SK-MEL-28 melanoma, 69.6%.
Turning to `N=C(N)c1ccc(-c2ccc(-c3cc(Cl)cc(Cl)c3)s2)s1`, the growth in the experiment with HCT-15 colon is -84.8% (active); in the experiment on HT29 colon, -80.1% (active); in the experiment on SNB-75 CNS it was 3.24% (active); in the experiment with SNB-19 CNS, -61.9% (active); with U251 CNS, -86.5% (active); with PC-3 prostate it was 35.6%. Moreover, the growth is 86.6% in the experiment with SK-MEL-5 melanoma, -74% (active) in the experiment with UACC-62 melanoma, -82.4% (active) with LOX IMVI melanoma and 33.7% with SK-MEL-28 melanoma.
As to `CN(C)Cc1cc(C(C)(C)C)cc(Br)c1O`, the growth is 95.6% in the experiment on HCT-15 colon; 81.8% with HT29 colon; 91.5% in the experiment on SNB-75 CNS; 113% in the experiment with SNB-19 CNS; 107% in the experiment with U251 CNS; 90.5% with PC-3 prostate. Also, the growth was 96.1% in the experiment with SK-MEL-5 melanoma, 101% in the experiment on UACC-62 melanoma, 103% with LOX IMVI melanoma and 112% in the experiment on SK-MEL-28 melanoma.
As to `CCOC(=O)/C(=C(/C)NCC(C)C)c1cc(O)c(O)c2c(C)cc(=O)[nH]c12`, the growth in the experiment on HCT-15 colon is 29.8%; in the experiment on HT29 colon it was 111%; in the experiment on SNB-75 CNS it was 78.2%; in the experiment with SNB-19 CNS it was 50.9%; with U251 CNS it was 46.8%; with PC-3 prostate, 34.3%. Further, the growth in the experiment on SK-MEL-5 melanoma is 43.2%; in the experiment on UACC-62 melanoma, 66.8%; with LOX IMVI melanoma, 38.1%; in the experiment on SK-MEL-28 melanoma, 71%.
On to `O=S(O)c1cc(Cl)cc(Cl)c1OCc1ccccc1`, for which the growth in the experiment with HCT-15 colon was 112%; with HT29 colon, 104%; in the experiment on SNB-75 CNS it was 98.7%; in the experiment with SNB-19 CNS it was 102%; in the experiment with U251 CNS, 93.7%; with PC-3 prostate, 84.5%. Moreover, the growth in the experiment with SK-MEL-5 melanoma was 96.3%; in the experiment with UACC-62 melanoma it was 107%; in the experiment with LOX IMVI melanoma, 108%; in the experiment with SK-MEL-28 melanoma, 105%.
Turning to `COc1ccc(OC)c(Nc2nnc(-c3cc(OC)c(OC)c(OC)c3)o2)c1`, the growth in the experiment with HCT-15 colon was 99%; in the experiment on HT29 colon it was 86.8%; in the experiment on SNB-75 CNS it was 101%; in the experiment on SNB-19 CNS, 96.7%; in the experiment with U251 CNS it was 105%; with PC-3 prostate, 98.6%. The growth with SK-MEL-5 melanoma was 93.9%; in the experiment with UACC-62 melanoma, 87.8%; in the experiment with LOX IMVI melanoma, 97.9%; in the experiment with SK-MEL-28 melanoma, 102%.
`COc1ccc(/C=N/NC(=O)Cn2c(-c3ccc(S(C)(=O)=O)cc3)nc3ccccc32)cc1`: the growth in the experiment with HCT-15 colon is 98.8%; in the experiment on HT29 colon, 103%; with SNB-75 CNS, 101%; in the experiment on SNB-19 CNS it was 100%; with U251 CNS, 106%; in the experiment with PC-3 prostate, 93.2%. Besides, the growth is 96.7% in the experiment on SK-MEL-5 melanoma, 90.8% with UACC-62 melanoma, 114% in the experiment with LOX IMVI melanoma and 102% in the experiment on SK-MEL-28 melanoma.
